# Results as given in article PMC5700166.
# Numbering of substitutions follows the chain as printed.
# What was measured:
# Assay in all cases: protein-binding microarray (PBM); PBM: ~300 nM protein, 6 mM HEPES pH 7.8, 80 mM KCl, 0.5 mM EDTA, 0.5 mM EGTA, 6% glycerol, 35 ng/ul poly-dIdC, 1% milk, 1 h, room temperature; Ap Aiptasia and Nv Nematostella (sea anemones) / Co Capsaspora / Aq Amphimedon (sponge) / Dm Drosophila / Hu human; RHD is the Rel homology domain; high values mean tight binding
# Settings in all cases: dsDNA, one strand shown
# [1] = target: T1, GST-Ap-NF-kB RHD (Exaiptasia pallida (Aiptasia), UniProt A0A913YAJ5 2-422)
# T1 sequence: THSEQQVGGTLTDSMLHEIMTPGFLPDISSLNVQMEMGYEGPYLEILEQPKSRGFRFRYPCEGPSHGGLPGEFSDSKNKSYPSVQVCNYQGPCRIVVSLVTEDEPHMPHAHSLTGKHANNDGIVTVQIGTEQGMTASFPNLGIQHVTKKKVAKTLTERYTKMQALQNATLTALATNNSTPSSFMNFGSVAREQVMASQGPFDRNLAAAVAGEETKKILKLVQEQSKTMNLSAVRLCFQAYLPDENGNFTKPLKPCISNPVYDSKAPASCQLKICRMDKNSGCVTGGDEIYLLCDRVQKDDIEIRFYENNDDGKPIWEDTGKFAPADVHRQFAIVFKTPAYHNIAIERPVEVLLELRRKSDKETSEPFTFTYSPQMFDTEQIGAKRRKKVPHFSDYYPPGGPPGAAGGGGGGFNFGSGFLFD
# [2] = target: T2, GST-Nv-NF-kB (Cys allele) (Nematostella vectensis, UniProt E5G601 2-411)
# T2 sequence: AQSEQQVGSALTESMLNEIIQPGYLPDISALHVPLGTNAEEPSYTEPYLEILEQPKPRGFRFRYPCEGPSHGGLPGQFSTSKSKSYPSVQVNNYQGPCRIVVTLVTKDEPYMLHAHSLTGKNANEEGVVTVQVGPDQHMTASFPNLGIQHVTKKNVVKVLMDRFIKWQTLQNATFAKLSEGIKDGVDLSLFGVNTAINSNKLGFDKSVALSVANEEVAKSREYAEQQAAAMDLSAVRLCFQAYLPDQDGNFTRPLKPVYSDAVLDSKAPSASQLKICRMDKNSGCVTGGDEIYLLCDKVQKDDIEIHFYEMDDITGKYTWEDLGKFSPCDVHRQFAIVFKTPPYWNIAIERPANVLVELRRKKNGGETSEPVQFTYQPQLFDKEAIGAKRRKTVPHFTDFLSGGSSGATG
# [3] = target: T3, GST-Nv-NF-kB (Ser allele) (Nematostella vectensis, UniProt A7UNT2 2-411)
# T3 sequence: T2 sequence with Q21R, C66S, S207N, E215Q, V217A, E225K, A268E, D399E
# [4] = target: T4, GST-Co-NF-kB (Capsaspora owczarzaki, UniProt F1ARL5 200-546)
# T4 sequence: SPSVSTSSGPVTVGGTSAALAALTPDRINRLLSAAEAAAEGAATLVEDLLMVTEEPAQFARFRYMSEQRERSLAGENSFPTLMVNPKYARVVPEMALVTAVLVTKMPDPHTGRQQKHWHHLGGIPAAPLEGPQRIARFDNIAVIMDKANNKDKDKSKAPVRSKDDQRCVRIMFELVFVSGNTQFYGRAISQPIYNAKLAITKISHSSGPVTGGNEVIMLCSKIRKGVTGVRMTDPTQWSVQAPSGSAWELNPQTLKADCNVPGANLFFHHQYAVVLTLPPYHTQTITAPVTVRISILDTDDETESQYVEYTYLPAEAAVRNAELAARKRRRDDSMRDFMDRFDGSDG
# [5] = target: T5, GST-Dm-Relish (Drosophila melanogaster, UniProt Q94527 99-473)
# T5 sequence: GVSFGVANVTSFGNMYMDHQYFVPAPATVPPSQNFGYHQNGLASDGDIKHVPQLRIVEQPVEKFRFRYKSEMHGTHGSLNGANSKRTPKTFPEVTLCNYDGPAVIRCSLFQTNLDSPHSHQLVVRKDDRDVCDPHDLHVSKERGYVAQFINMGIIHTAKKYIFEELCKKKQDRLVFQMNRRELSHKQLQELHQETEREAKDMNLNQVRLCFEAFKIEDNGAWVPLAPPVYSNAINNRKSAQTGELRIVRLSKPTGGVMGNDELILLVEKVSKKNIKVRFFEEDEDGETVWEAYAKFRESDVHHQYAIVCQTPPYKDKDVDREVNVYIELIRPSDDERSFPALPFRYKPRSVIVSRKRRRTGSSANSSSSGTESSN
# [6] = target: T6, GST-Aq-NF-kB (Amphimedon queenslandica, UniProt A9Y5G7 2-389)
# T6 sequence: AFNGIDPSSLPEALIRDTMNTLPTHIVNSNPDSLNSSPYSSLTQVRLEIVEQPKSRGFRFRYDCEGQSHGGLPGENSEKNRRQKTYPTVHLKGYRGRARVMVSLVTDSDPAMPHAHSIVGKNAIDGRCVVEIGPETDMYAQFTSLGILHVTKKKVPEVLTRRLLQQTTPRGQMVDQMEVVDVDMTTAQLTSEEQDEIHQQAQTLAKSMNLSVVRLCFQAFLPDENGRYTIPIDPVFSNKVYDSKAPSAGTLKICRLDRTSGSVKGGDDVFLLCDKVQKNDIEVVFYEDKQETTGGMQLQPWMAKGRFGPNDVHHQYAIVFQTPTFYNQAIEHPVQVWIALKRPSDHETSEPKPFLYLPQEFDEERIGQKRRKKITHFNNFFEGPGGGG
# [7] = target: GST-Hu-p50 (Homo sapiens, UniProt P19838 7-356)
# Chain of GST-Hu-p50 (P19838 7-356): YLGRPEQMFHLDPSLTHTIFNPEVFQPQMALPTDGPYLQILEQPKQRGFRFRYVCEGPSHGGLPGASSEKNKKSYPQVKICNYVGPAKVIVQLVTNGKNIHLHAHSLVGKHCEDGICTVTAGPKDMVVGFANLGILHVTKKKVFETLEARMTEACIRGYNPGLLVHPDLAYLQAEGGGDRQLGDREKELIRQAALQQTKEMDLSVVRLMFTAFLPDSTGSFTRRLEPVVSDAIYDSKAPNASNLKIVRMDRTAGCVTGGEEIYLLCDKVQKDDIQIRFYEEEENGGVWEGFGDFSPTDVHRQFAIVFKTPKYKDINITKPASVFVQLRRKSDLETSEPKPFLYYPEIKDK
sequence,measurement,setting,value
CCGATTAACATCAATAAACCCCCTGATGTTAATCGGGTCTTGATTCGCTTGACGCTGCTG,binding signal,[1],7.76 z-score
same,binding signal,[2],6.85 z-score
same,binding signal,[3],7.79 z-score
same,binding signal,[4],2.94 z-score
same,binding signal,[5],9.45 z-score
same,binding signal,[6],6.33 z-score
same,binding signal,[7],6.85 z-score
CCGATTAACATCAGGGGAAAGAATGATGTTAATCGGGTCTTGATTCGCTTGACGCTGCTG,binding signal,[1],4.95 z-score
same,binding signal,[2],6.07 z-score
same,binding signal,[3],8.18 z-score
same,binding signal,[4],8.25 z-score
same,binding signal,[5],3.01 z-score
same,binding signal,[6],4.87 z-score
same,binding signal,[7],5.05 z-score
CCGATTAACATCAGGGATCCCCCTGATGTTAATCGGGTCTTGATTCGCTTGACGCTGCTG,binding signal,[1],12 z-score
same,binding signal,[2],10.2 z-score
same,binding signal,[3],9.22 z-score
same,binding signal,[4],5.15 z-score
same,binding signal,[5],11.1 z-score
same,binding signal,[6],10.3 z-score
same,binding signal,[7],6.45 z-score
CCGATTAACATCAAAATCCCCCATGATGTTAATCGGGTCTTGATTCGCTTGACGCTGCTG,binding signal,[1],9.1 z-score
same,binding signal,[2],9.28 z-score
same,binding signal,[3],10.2 z-score
same,binding signal,[4],6.67 z-score
same,binding signal,[5],8.88 z-score
same,binding signal,[6],7.37 z-score
same,binding signal,[7],7.45 z-score
CCGATTAACATCACCCTCCCCCCTGATGTTAATCGGGTCTTGATTCGCTTGACGCTGCTG,binding signal,[1],4.55 z-score
same,binding signal,[2],4.25 z-score
same,binding signal,[3],4.55 z-score
same,binding signal,[4],6.06 z-score
same,binding signal,[5],3.66 z-score
same,binding signal,[6],3.9 z-score
same,binding signal,[7],4.13 z-score
CCGATTAACATCAGATTCCCCCATGATGTTAATCGGGTCTTGATTCGCTTGACGCTGCTG,binding signal,[1],8.01 z-score
same,binding signal,[2],7.43 z-score
same,binding signal,[3],8.63 z-score
same,binding signal,[4],8.94 z-score
same,binding signal,[5],5.21 z-score
same,binding signal,[6],5.82 z-score
same,binding signal,[7],6.7 z-score
CCGATTAACATCAGGATAGCCCCTGATGTTAATCGGGTCTTGATTCGCTTGACGCTGCTG,binding signal,[1],4 z-score
same,binding signal,[2],4.29 z-score
same,binding signal,[3],2.73 z-score
same,binding signal,[5],2.38 z-score
same,binding signal,[6],5.49 z-score
same,binding signal,[7],3.65 z-score
CCGATTAACATCAGGAAAGTCCCTGATGTTAATCGGGTCTTGATTCGCTTGACGCTGCTG,binding signal,[1],7.69 z-score
same,binding signal,[2],10.6 z-score
same,binding signal,[3],8.2 z-score
same,binding signal,[5],8.43 z-score
same,binding signal,[6],9.81 z-score
same,binding signal,[7],7.09 z-score
CCGATTAACATCAAATTACCCCCTGATGTTAATCGGGTCTTGATTCGCTTGACGCTGCTG,binding signal,[1],6.8 z-score
same,binding signal,[2],5.57 z-score
same,binding signal,[3],6.77 z-score
same,binding signal,[4],8.18 z-score
same,binding signal,[5],4.33 z-score
same,binding signal,[6],5.57 z-score
same,binding signal,[7],5.08 z-score
CCGATTAACATCAAGGGGAATACTGATGTTAATCGGGTCTTGATTCGCTTGACGCTGCTG,binding signal,[1],8.04 z-score
same,binding signal,[2],9.26 z-score
same,binding signal,[3],8.56 z-score
same,binding signal,[4],6.16 z-score
same,binding signal,[5],6.38 z-score
same,binding signal,[6],6.62 z-score
same,binding signal,[7],6.33 z-score
CCGATTAACATCAGGGGTTCCCATGATGTTAATCGGGTCTTGATTCGCTTGACGCTGCTG,binding signal,[1],4.04 z-score
same,binding signal,[2],2.36 z-score
same,binding signal,[3],1.37 z-score
same,binding signal,[4],1.64 z-score
same,binding signal,[5],10 z-score
same,binding signal,[6],4.49 z-score
same,binding signal,[7],2.64 z-score
CCGATTAACATCAGGGAGGCCCCTGATGTTAATCGGGTCTTGATTCGCTTGACGCTGCTG,binding signal,[1],5.52 z-score
same,binding signal,[2],3.79 z-score
same,binding signal,[3],1.37 z-score
same,binding signal,[5],6.28 z-score
same,binding signal,[6],7.2 z-score
same,binding signal,[7],3.63 z-score
CCGATTAACATCAACGAATCCCCTGATGTTAATCGGGTCTTGATTCGCTTGACGCTGCTG,binding signal,[1],6.25 z-score
same,binding signal,[2],6.07 z-score
same,binding signal,[3],8.58 z-score
same,binding signal,[4],2.93 z-score
same,binding signal,[5],4.84 z-score
same,binding signal,[6],3.82 z-score
same,binding signal,[7],5.69 z-score
CCGATTAACATCAGAAATGTCCCTGATGTTAATCGGGTCTTGATTCGCTTGACGCTGCTG,binding signal,[1],2.83 z-score
same,binding signal,[2],4.85 z-score
same,binding signal,[3],4.61 z-score
same,binding signal,[4],1.29 z-score
same,binding signal,[5],3.1 z-score
same,binding signal,[6],4.94 z-score
same,binding signal,[7],4.36 z-score
CCGATTAACATCAAGGAAGTCCCTGATGTTAATCGGGTCTTGATTCGCTTGACGCTGCTG,binding signal,[1],5.76 z-score
same,binding signal,[2],5.94 z-score
same,binding signal,[3],5.82 z-score
same,binding signal,[5],7.11 z-score
same,binding signal,[6],5.83 z-score
same,binding signal,[7],4.82 z-score
CCGATTAACATCACGCAAATCCCTGATGTTAATCGGGTCTTGATTCGCTTGACGCTGCTG,binding signal,[1],2.1 z-score
same,binding signal,[2],1.61 z-score
same,binding signal,[3],1.22 z-score
same,binding signal,[5],1.24 z-score
same,binding signal,[6],2 z-score
same,binding signal,[7],1.33 z-score
CCGATTAACATCAGAAACTCCCATGATGTTAATCGGGTCTTGATTCGCTTGACGCTGCTG,binding signal,[1],3.34 z-score
same,binding signal,[2],3.45 z-score
same,binding signal,[3],2.93 z-score
same,binding signal,[5],3.38 z-score
same,binding signal,[6],3.7 z-score
same,binding signal,[7],2.9 z-score
CCGATTAACATCAGGAAGGTCCCTGATGTTAATCGGGTCTTGATTCGCTTGACGCTGCTG,binding signal,[1],3.51 z-score
same,binding signal,[2],2.97 z-score
same,binding signal,[3],1.09 z-score
same,binding signal,[5],1.64 z-score
same,binding signal,[6],5.37 z-score
same,binding signal,[7],2.52 z-score
CCGATTAACATCAGGGACATACCTGATGTTAATCGGGTCTTGATTCGCTTGACGCTGCTG,binding signal,[1],2.52 z-score
same,binding signal,[2],3.64 z-score
same,binding signal,[3],1.01 z-score
same,binding signal,[5],3.64 z-score
same,binding signal,[6],5.64 z-score
same,binding signal,[7],2.14 z-score
CCGATTAACATCAGGGACTTTACTGATGTTAATCGGGTCTTGATTCGCTTGACGCTGCTG,binding signal,[1],5.17 z-score
same,binding signal,[2],6.47 z-score
same,binding signal,[3],6.59 z-score
same,binding signal,[5],7.99 z-score
same,binding signal,[6],6.61 z-score
same,binding signal,[7],5.06 z-score
CCGATTAACATCACCCAATTCCCTGATGTTAATCGGGTCTTGATTCGCTTGACGCTGCTG,binding signal,[1],3.33 z-score
same,binding signal,[2],3.63 z-score
same,binding signal,[3],4.42 z-score
same,binding signal,[4],2.69 z-score
same,binding signal,[5],1.62 z-score
same,binding signal,[6],2.94 z-score
same,binding signal,[7],2.81 z-score
CCGATTAACATCAGAAAGTCCCATGATGTTAATCGGGTCTTGATTCGCTTGACGCTGCTG,binding signal,[1],5.73 z-score
same,binding signal,[2],7.09 z-score
same,binding signal,[3],6.43 z-score
same,binding signal,[5],6.06 z-score
same,binding signal,[6],5.57 z-score
same,binding signal,[7],4.63 z-score
CCGATTAACATCAGAGAAGCCCCTGATGTTAATCGGGTCTTGATTCGCTTGACGCTGCTG,binding signal,[1],4.39 z-score
same,binding signal,[2],5.41 z-score
same,binding signal,[3],4.05 z-score
same,binding signal,[5],3.44 z-score
same,binding signal,[6],5.35 z-score
same,binding signal,[7],4.67 z-score
CCGATTAACATCAAAGAAGTCCCTGATGTTAATCGGGTCTTGATTCGCTTGACGCTGCTG,binding signal,[1],5.78 z-score
same,binding signal,[2],6.68 z-score
same,binding signal,[3],6.97 z-score
same,binding signal,[5],5.18 z-score
same,binding signal,[6],5.56 z-score
same,binding signal,[7],5.29 z-score
